Values joined by “and” are separate entries in the source; they are usually repeats but may differ in a detail not shown here. Identical values can stand only once. Results filed as inconclusive are left out. Unmarked numbers belong to inactive results. Active and inactive are the calls of the source. Calls follow the shape of the dose curve; as a rule, active = well fitted inhibition curve with a large enough effect; inconclusive = small, poorly fitted or top-dose-only effect; inactive = flat fitted curve, though single readings scatter.
% is scaled to controls: 0 for no effect and ±100 for the full control effect; potency is read from the fitted curve at half-maximal effect.

In the assay the test system is HEK293. In words: Cytotoxic Profiling of Annotated Libraries Using Quantitative High-Throughput Screening (AID 1296008). Also: nearly all actives have a fitted effect of over 60% in size. The note with it: Five cell lines viability, CellTiter-Glo ATP luminescence, 48-72 h; max response: active compounds read low. From the text:
Cell-based phenotypic screening is a commonly used approach to discover biological pathways, novel drug targets, chemical probes and high-quality hit-to-lead molecules. Many hits identified from high-throughput screening campaign are ruled out through a series of follow-up potency, selectivity/specificity, and cytotoxicity assays. Prioritization of molecules with little or no cytotoxicity for a more in-depth downstream evaluation influence the future direction of projects, so cytotoxicity profiling of the screening libraries at early stage is essential for increasing the likelihood of candidate success. […] For the annotated library, we also examined the primary targets and mechanistic pathways regularly associated with cell death. To our knowledge, this is the first study to use high-throughput screening to profile large libraries for cytotoxicity assessment in both normal and cancer cell lines. In summary, the results generated here constitutes a valuable resource for the scientific community and provides insight on identifying cytotoxic compounds with particular mechanisms of action, and prioritizing compounds with suitable cytotoxicity profile for further evaluation.
A pintool (Kalypsys) was used to transfer 23 nL of compound solution to the 1536-well assay plates. After 48 or 72 hr incubation at 37 degree Celsius, 5% CO2 and 95% humidity, 2.5 uL of CellTiter-Glo (Promega) was dispensed into each well using a dispenser (Aspect Automation, St. Paul, MN) with solenoid valves (Lee Valves, Westbrook CT). Plates were left at room temperature for 10 min before imaging the ATP-coupled luminescence using a ViewLux microplate imager (PerkinElmer, Waltham, MA).
A general note: Cellular ATP, detected with luciferase, serves as a proxy for viable cell number.
In the case of `Nc1nc(N)nc(NC2CC2)n1`, the max response was -46.2%. As to `CC(C)(C)NCC(O)c1cc(Cl)c(N)c(C(F)(F)F)c1` (stereo not given), the molecule was classed as inactive. Turning to `CC(NC(C)(C)C)C(=O)c1cccc(Cl)c1` (stereo not given), the max response is -3.26% and -3.1%; the call was inactive. Take `CNCC(=O)c1ccc(O)c(O)c1`: the max response is 3.33%. Turning to `COC(=O)C(Cl)C(=O)OC`, the result was inactive.

`CC(C(=O)c1ccccc1)N(C)C` (stereo not given): the max response was -1.39%. Take `CCC(C)(C)c1ccc(O)cc1`: the molecule was classed as inactive. Turning to `C[N+]1(CCF)[C@@H]2CC[C@H]1CC(OC(=O)C(O)(c1ccccc1)c1ccccc1)C2` (stereo not given in full), the max response was -5.81%. Consider `CC(C)N(CCC(C(N)=O)(c1ccccc1)c1ccccn1)C(C)C` (stereo not given), for which the max response is -72.3%. `CCCCC/C=C\C/C=C\C/C=C\C/C=C\CCCC(=O)NCC(=O)O`: the max response was -7.97%. The same measure, in the same setting: as for `NC(=O)c1cc([N+](=O)[O-])cc([N+](=O)[O-])c1`, the figure is -2.7%; as for `[N-]=[N+]=CC(=O)OC[C@H](N)C(=O)O`, 4.4%; as for `c1ccc(CN2CCNCC2)cc1`, -21.3%. Take `Nc1ccccc1`: the result was inactive. For the molecule `Nc1ccc([As](=O)(O)O)cc1`, the max response is -6.15%. In the case of `CC(C)(C)NCC(O)c1ccccc1Cl` (stereo not given), the max response is -2.46%.

`CC1(C)C(C=C(Cl)Cl)C1C(=O)OC(C#N)c1cccc(Oc2ccccc2)c1` (stereo not given): the max response is 2.42%. Still for that read-out and setting: as for `CN1CC[C@]23c4c5ccc(O)c4O[C@H]2[C@@H](O)CC[C@H]3[C@H]1C5`, the figure is -12.9%. With `COc1cccc([C@@]2(O)CCCC[C@@H]2CN(C)C)c1`, the max response is -4.04%. The same measure, in the same setting: as for `CN1C(=O)COc2c(C(=O)NC3CN4CCC3CC4)cc(Cl)cc21` (stereo not given), the figure is -5.69% and -2.96%; as for `CCN(CC)CCc1c[nH]c2ccccc12`, -22%. Same read-out and setting: as for `CC(C)=CC1C(C(=O)OCN2C(=O)C3=C(CCCC3)C2=O)C1(C)C` (stereo not given), the figure is -22.7%. As for `CCN(CC)C(=O)[C@@H]1C=C2c3cccc4[nH]cc(c34)C[C@H]2N(C)C1`, the Potency is 80 µM (active). Turning to `CCCCCCCCCC(=O)O[C@H]1CC[C@H]2[C@@H]3CCC4=CC(=O)CC[C@@H]4[C@H]3CC[C@]12C`, the max response is -2.03%. As to `O=C(O)/C=C\C(=O)O`, the max response was -3.36%. For `COP(=S)(OC)Oc1ccc(S(=O)(=O)N(C)C)cc1`, the max response was -6.52%. For the molecule `O=C1OC(c2ccc(O)c(S(=O)(=O)O)c2)(c2ccc(O)c(S(=O)(=O)O)c2)c2c(Br)c(Br)c(Br)c(Br)c21`, the outcome was inactive.

On to `ClCCN1CCCC1`, for which the outcome was inactive. On to `CCN[C@@H](C)Cc1cccc(C(F)(F)F)c1`, for which the max response was 3.69%. In the case of `C=CCN1C[C@H](C)N([C@H](c2ccc(C(=O)N(CC)CC)cc2)c2cccc(OC)c2)C[C@H]1C`, the max response was -3.98% and -24.1%. Regarding `O=C1c2ccccc2C(=O)c2ccccc21`, the result was inactive. Take `c1ccc2c(c1)sc1ccccc12`: the max response is 0.977%. `O=C1c2ccccc2C(=O)C1C(=O)C(c1ccccc1)c1ccccc1`: the outcome was inactive. In the case of `C[C@H]1[C@@H]2Cc3ccc(O)cc3[C@@]1(C)CCN2C`, the max response is -19.5%. The same measure, in the same setting: as for `Nc1ccccc1C(=O)O`, the figure is -5.49%. Consider `COP(=S)(OC)Oc1ccc(SC)c(C)c1`, for which the max response is -0.0428%.

For `O=P1(N(CCCl)CCCl)NCCCO1` (stereo not given), the max response is -27.8% and -15.3%.

In the case of `CC(C)C[C@H](CN)CC(=O)O`, the max response was 2.24%. As to `c1ccc(N2CCNCC2)cc1`, the max response was -4.08%.

The values are drawn from PubChem BioAssay (NCATS).
